# Assay results taken from PubChem BioAssay (NCI).
# The panel holds about 79,000 compounds, 15% with a hit somewhere; the sample as a whole holds those more often. A number with no mark means an inactive call. Calls of active or inactive are those of the source. No stated cut-off is given here; in the data, active means growth inhibition above about 70%; inactive means the rest.
# Assays:
# [1] = NCI Yeast Anticancer Drug Screen. Data for the rad52 strain (AID 147);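 further: 0% = growth of vehicle-treated control cultures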; conditions: S. cerevisiae rad52 mutant growth inhibition, hits give high values
# Summary of the method: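 Here a repair-compromised yeast strain receives each compound; its growth is then quantified and normalised to vehicle-only controls.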
# [2] = NCI Yeast Anticancer Drug Screen. Data for the wt1 strain (AID 149);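 further: 0% = growth of vehicle-treated wt1 cultures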; conditions: S. cerevisiae wt1 strain (SPY 50644) growth inhibition, hits give high values
# Summary of the method: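 Measured: growth of wt1 yeast under compound versus vehicle treatment, reported as inhibition.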
# [3] = NCI Yeast Anticancer Drug Screen. Data for the rad50EPP+ strain (AID 151);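 further: 0% = growth of vehicle-treated control cultures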; conditions: S. cerevisiae rad50 mutant strain, hits give high values
# Summary of the method: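 Read-out is yeast growth inhibition relative to vehicle; cells used were the rad50EPP+ strain.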
# [4] = NCI Yeast Anticancer Drug Screen. Data for the mgt1 strain (AID 153); conditions: S. cerevisiae mgt1 mutant growth inhibition, hits give high values
# Summary of the method: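 Measured: inhibition of mgt1 yeast growth by compound, normalized to vehicle-treated cultures.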
# [5] = NCI Yeast Anticancer Drug Screen. Data for the rad50 strain (AID 155);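 further: 0% = growth of vehicle-only cultures of the same strain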; conditions: S. cerevisiae rad50 strain growth inhibition, hits give high values
# Summary of the method: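 Growth of the mutant yeast was measured after compound exposure and referenced to vehicle-treated cultures.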
# [6] = NCI Yeast Anticancer Drug Screen. Data for the mec2-1 strain (AID 157); conditions: S. cerevisiae mec2-1 strain, hits give high values
# Summary of the method: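 Using mec2-1 yeast: add compound, measure growth, express inhibition versus vehicle-treated cultures.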
# [7] = NCI Yeast Anticancer Drug Screen. Data for the rad14 strain (AID 159);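 further: 0% = growth of vehicle-treated control cultures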; conditions: S. cerevisiae rad14 strain growth inhibition, hits give high values
# Summary of the method: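 Here, inhibition of yeast growth was measured after compound exposure, using a strain with a genetic defect in DNA damage repair and vehicle-treated cultures as the reference.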
# [8] = NCI Yeast Anticancer Drug Screen. Data for the sgs1 mgt1 strain (AID 161);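 further: 0% = growth of cultures given vehicle only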; conditions: S. cerevisiae sgs1 mgt1 strain, hits give high values
# Summary of the method: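 This yeast growth screen uses a strain with defined DNA-repair lesions; compound-treated growth is compared with vehicle-treated growth.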
# [9] = NCI Yeast Anticancer Drug Screen. Data for the CLN2oe strain (AID 163);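 further: 0% = growth of vehicle-only control cultures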; conditions: S. cerevisiae CLN2oe strain, hits give high values
# Summary of the method: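 Whole-cell yeast growth assay. A strain engineered for altered cell-cycle control received compound, and inhibition relative to vehicle-treated cultures was recorded.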
# [10] = NCI Yeast Anticancer Drug Screen. Data for the cln2 rad14 strain (AID 165);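 further: 0% = growth equal to vehicle treated cultures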; conditions: S. cerevisiae cln2 rad14 strain, hits give high values
# Summary of the method: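 Yeast strain cln2 rad14, bearing defects in cell cycle control and DNA repair, serves as the test system; values reflect growth inhibition compared with vehicle.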
# [11] = NCI Yeast Anticancer Drug Screen. Data for the bub3 strain (AID 167); conditions: S. cerevisiae bub3 mutant strain, hits give high values
# Summary of the method: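 Whole-cell yeast assay. The mutant strain was incubated with compounds, and growth inhibition was determined by comparison with vehicle-treated cells.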
# [12] = NCI Yeast Anticancer Drug Screen. Data for the wt2 strain (AID 169);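 further: 0% = growth of vehicle-treated yeast cultures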; conditions: S. cerevisiae wt2 strain growth inhibition, hits give high values
# Summary of the method: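 Treated yeast vs. vehicle-treated yeast: growth inhibition determined.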
# [13] = NCI Yeast Anticancer Drug Screen. Data for the mlh1 strain (AID 171);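 further: 0% = growth of vehicle-treated control cultures of the same strain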; conditions: S. cerevisiae mlh1 strain growth inhibition, hits give high values
# Summary of the method: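 A yeast strain with a defined genetic lesion serves as the test organism. Cultures receive compound or vehicle, and growth is measured.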
# [14] = NCI Yeast Anticancer Drug Screen. Data for the sgs1 strain (AID 173);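 further: 0% = growth of vehicle-only control cultures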; conditions: S. cerevisiae sgs1 mutant, hits give high values
# Summary of the method: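 A genetically defined yeast mutant is incubated with the test compound, and its growth is compared to that of the same strain given vehicle.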
# [15] = NCI Yeast Anticancer Drug Screen. Data for the mlh1 rad18 strain (AID 175); conditions: S. cerevisiae mlh1 rad18 strain growth inhibition, hits give high values
# Summary of the method: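 Steps: expose repair-defective yeast to compound; measure growth; express inhibition against vehicle-treated controls.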
# [16] = NCI Yeast Anticancer Drug Screen. Data for the rad18 strain (AID 177); conditions: S. cerevisiae rad18 mutant growth inhibition, hits give high values
# Summary of the method: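 Measured value is growth inhibition of a yeast strain bearing a DNA repair alteration, referenced to vehicle-treated cells.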
# [17] = at 5.0 µM (retest, dose inferred, filed as 0.5)
# [18] = at 50.0 µM (retest, dose inferred, filed as 5.0)
smiles,measurement,setting,value
Oc1ccc(SCc2ccc(NCc3ccccc3)cc2)cc1,growth inhibition,[1]; at 1.2 µM,-4%
same,growth inhibition,[1]; at 3.7 µM,-27%
same,growth inhibition,[1]; at 11.0 µM,-26%
same,growth inhibition,[1]; at 33.0 µM,19%
same,growth inhibition,[1]; at 100.0 µM,89% (active)
same,growth inhibition,[2]; at 1.2 µM,-32%
same,growth inhibition,[2]; at 3.7 µM,-35%
same,growth inhibition,[2]; at 11.0 µM,-52%
same,growth inhibition,[2]; at 33.0 µM,-4%
same,growth inhibition,[2]; at 100.0 µM,91% (active)
same,growth inhibition,[3]; at 1.2 µM,-10%
same,growth inhibition,[3]; at 3.7 µM,-22%
same,growth inhibition,[3]; at 11.0 µM,-17%
same,growth inhibition,[3]; at 33.0 µM,0%
same,growth inhibition,[3]; at 100.0 µM,6%
same,growth inhibition,[4]; at 1.2 µM,-4%
same,growth inhibition,[4]; at 3.7 µM,7%
same,growth inhibition,[4]; at 11.0 µM,22%
same,growth inhibition,[4]; at 33.0 µM,47%
same,growth inhibition,[4]; at 100.0 µM,87% (active)
same,growth inhibition,[5]; at 1.2 µM,0%
same,growth inhibition,[5]; at 3.7 µM,-13%
same,growth inhibition,[5]; [17],22%
same,growth inhibition,[5]; at 11.0 µM,-11%
same,growth inhibition,[5]; at 33.0 µM,23%
same,growth inhibition,[5]; [18],94% (active)
same,growth inhibition,[5]; at 50.0 µM,66.8%
same,growth inhibition,[5]; at 100.0 µM,87% (active)
same,growth inhibition,[6]; at 1.2 µM,-7%
same,growth inhibition,[6]; at 3.7 µM,1%
same,growth inhibition,[6]; [17],12%
same,growth inhibition,[6]; at 11.0 µM,-13%
same,growth inhibition,[6]; at 33.0 µM,20%
same,growth inhibition,[6]; [18],55%
same,growth inhibition,[6]; at 50.0 µM,87.1% (active)
same,growth inhibition,[6]; at 100.0 µM,89% (active)
same,growth inhibition,[7]; at 1.2 µM,-30%
same,growth inhibition,[7]; at 3.7 µM,-44%
same,growth inhibition,[7]; at 11.0 µM,-31%
same,growth inhibition,[7]; at 33.0 µM,29%
same,growth inhibition,[7]; at 100.0 µM,89% (active)
same,growth inhibition,[8]; [17],42%
same,growth inhibition,[8]; [18],63%
same,growth inhibition,[8]; at 50.0 µM,77.7% (active)
same,growth inhibition,[9]; at 1.2 µM,12%
same,growth inhibition,[9]; at 3.7 µM,13%
same,growth inhibition,[9]; at 11.0 µM,13%
same,growth inhibition,[9]; at 33.0 µM,40%
same,growth inhibition,[9]; at 100.0 µM,90% (active)
same,growth inhibition,[10]; [17],38%
same,growth inhibition,[10]; [18],56%
same,growth inhibition,[10]; at 50.0 µM,49.4%
same,growth inhibition,[11]; at 1.2 µM,20%
same,growth inhibition,[11]; at 3.7 µM,14%
same,growth inhibition,[11]; [17],53%
same,growth inhibition,[11]; at 11.0 µM,11%
same,growth inhibition,[11]; at 33.0 µM,60%
same,growth inhibition,[11]; [18],50%
same,growth inhibition,[11]; at 50.0 µM,87.3% (active)
same,growth inhibition,[11]; at 100.0 µM,90% (active)
same,growth inhibition,[12]; at 1.2 µM,-16%
same,growth inhibition,[12]; at 3.7 µM,-46%
same,growth inhibition,[12]; at 11.0 µM,-33%
same,growth inhibition,[12]; at 33.0 µM,9%
same,growth inhibition,[12]; at 100.0 µM,91% (active)
same,growth inhibition,[13]; at 1.2 µM,-8%
same,growth inhibition,[13]; at 3.7 µM,-25%
same,growth inhibition,[13]; at 11.0 µM,-14%
same,growth inhibition,[13]; at 33.0 µM,18%
same,growth inhibition,[13]; at 100.0 µM,86% (active)
same,growth inhibition,[14]; at 1.2 µM,-33%
same,growth inhibition,[14]; at 3.7 µM,-63%
same,growth inhibition,[14]; at 11.0 µM,-41%
same,growth inhibition,[14]; at 33.0 µM,26%
same,growth inhibition,[14]; at 100.0 µM,87% (active)
same,growth inhibition,[15]; [17],19%
same,growth inhibition,[15]; [18],75% (active)
same,growth inhibition,[15]; at 50.0 µM,79.8% (active)
same,growth inhibition,[16]; at 1.2 µM,22%
same,growth inhibition,[16]; at 3.7 µM,7%
same,growth inhibition,[16]; at 11.0 µM,12%
same,growth inhibition,[16]; at 33.0 µM,32%
same,growth inhibition,[16]; at 100.0 µM,91% (active)
NCCNCCNc1ccc(NCCNCCN)c2c1C(=O)c1c(O)ccc(O)c1C2=O,growth inhibition,[1]; at 1.2 µM,34%
same,growth inhibition,[1]; at 3.7 µM,48%
same,growth inhibition,[1]; at 11.0 µM,91% (active)
same,growth inhibition,[1]; at 33.0 µM,93% (active)
same,growth inhibition,[1]; at 100.0 µM,85% (active)
same,growth inhibition,[2]; at 1.2 µM,-49%
same,growth inhibition,[2]; at 3.7 µM,-2%
same,growth inhibition,[2]; at 11.0 µM,-4%
same,growth inhibition,[2]; at 33.0 µM,0%
same,growth inhibition,[2]; at 100.0 µM,12%
same,growth inhibition,[3]; at 1.2 µM,9%
same,growth inhibition,[3]; at 3.7 µM,36%
same,growth inhibition,[3]; at 11.0 µM,69%
same,growth inhibition,[3]; at 33.0 µM,84% (active)
same,growth inhibition,[3]; at 100.0 µM,69%
same,growth inhibition,[4]; at 1.2 µM,-2%
same,growth inhibition,[4]; at 3.7 µM,0%
same,growth inhibition,[4]; at 11.0 µM,1%
same,growth inhibition,[4]; at 33.0 µM,7%
same,growth inhibition,[4]; at 100.0 µM,19%
same,growth inhibition,[5]; at 1.2 µM,17%
same,growth inhibition,[5]; at 3.7 µM,49%
same,growth inhibition,[5]; [17],20%
same,growth inhibition,[5]; at 11.0 µM,82% (active)
same,growth inhibition,[5]; at 33.0 µM,88% (active)
same,growth inhibition,[5]; [18],66%
same,growth inhibition,[5]; at 50.0 µM,87.7% (active)
same,growth inhibition,[5]; at 100.0 µM,84% (active)
same,growth inhibition,[6]; at 1.2 µM,27%
same,growth inhibition,[6]; at 3.7 µM,1%
same,growth inhibition,[6]; [17],0%
same,growth inhibition,[6]; at 11.0 µM,-7%
same,growth inhibition,[6]; at 33.0 µM,11%
same,growth inhibition,[6]; [18],45%
same,growth inhibition,[6]; at 50.0 µM,0.2%
same,growth inhibition,[6]; at 100.0 µM,31%
same,growth inhibition,[7]; at 1.2 µM,-4%
same,growth inhibition,[7]; at 3.7 µM,-2%
same,growth inhibition,[7]; at 11.0 µM,0%
same,growth inhibition,[7]; at 33.0 µM,5%
same,growth inhibition,[7]; at 100.0 µM,15%
same,growth inhibition,[8]; [17],-6%
same,growth inhibition,[8]; [18],8%
same,growth inhibition,[8]; at 50.0 µM,15.1%
same,growth inhibition,[9]; at 1.2 µM,-10%
same,growth inhibition,[9]; at 3.7 µM,-7%
same,growth inhibition,[9]; at 11.0 µM,-10%
same,growth inhibition,[9]; at 33.0 µM,-9%
same,growth inhibition,[9]; at 100.0 µM,40%
same,growth inhibition,[10]; [17],32%
same,growth inhibition,[10]; [18],34%
same,growth inhibition,[10]; at 50.0 µM,7%
same,growth inhibition,[11]; at 1.2 µM,-4%
same,growth inhibition,[11]; at 3.7 µM,-11%
same,growth inhibition,[11]; [17],20%
same,growth inhibition,[11]; at 11.0 µM,-10%
same,growth inhibition,[11]; at 33.0 µM,-8%
same,growth inhibition,[11]; [18],-1%
same,growth inhibition,[11]; at 50.0 µM,-1.95%
same,growth inhibition,[11]; at 100.0 µM,20%
same,growth inhibition,[12]; at 1.2 µM,-3%
same,growth inhibition,[12]; at 3.7 µM,-3%
same,growth inhibition,[12]; at 11.0 µM,-3%
same,growth inhibition,[12]; at 33.0 µM,14%
same,growth inhibition,[12]; at 100.0 µM,53%
same,growth inhibition,[13]; at 1.2 µM,0%
same,growth inhibition,[13]; at 3.7 µM,-2%
same,growth inhibition,[13]; at 11.0 µM,-1%
same,growth inhibition,[13]; at 33.0 µM,-1%
same,growth inhibition,[13]; at 100.0 µM,16%
same,growth inhibition,[14]; at 1.2 µM,1%
same,growth inhibition,[14]; at 3.7 µM,4%
same,growth inhibition,[14]; at 11.0 µM,2%
same,growth inhibition,[14]; at 33.0 µM,13%
same,growth inhibition,[14]; at 100.0 µM,25%
same,growth inhibition,[15]; [17],11%
same,growth inhibition,[15]; [18],0%
same,growth inhibition,[15]; at 50.0 µM,16.5%
